# Reference: the supplement of paper PMC9135407
# Values joined by “and” are separate entries in the source; they are usually repeats but may differ in a detail not shown here. Identical values can stand only once. Counter-ions that a name gives are not always drawn. The whole screen tested about 5,800 compounds, of which about 620 (11%) showed activity. Many of the other results were omitted from the sample, so actives are more common in it than they were. Unmarked numbers belong to inactive results.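 The calls were made as follows: active = score above a cut-off or among the top three wells of a plate; in these data no inactive exceeds 0.85.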
# Tested on: primary human hepatic stellate cells (donor 1)
# Experiment: scaled lipid accumulation score (0 = DMSO-like, 1 = nortriptyline-like); higher = stronger HSC inactivation (lipid re-accumulation), active = hit call of the paper
# Details: 48 h
# [1] = library stock concentration: 10 mM
# [2] = library stock concentration: 1 mM
# [3] = library stock concentration: 3.33 mM
# [4] = library stock concentration: 2 mM
# [5] = library stock concentration: 5.1 mM
smiles,measurement,setting,value
O=C1CSC(c2ccccc2Cl)c2cc(Cl)ccc2N1 (stereo unspecified),scaled lipid accumulation score,[1],≤ -0.006
same,scaled lipid accumulation score,library stock concentration: 15.4 mM,0.158
CC[C@@]1([C@@H]2O[C@@H]([C@H]3O[C@@](O)(CO)[C@H](C)C[C@@H]3C)C[C@@H]2C)CC[C@H]([C@]2(C)CC[C@]3(C[C@H](O)[C@@H](C)[C@@H]([C@@H](C)[C@@H](OC)[C@H](C)C(=O)O)O3)O2)O1 [Monensin sodium salt],scaled lipid accumulation score,,0.541
CC[C@@]1([C@H]2O[C@H]([C@H]3O[C@@](O)(CO)[C@H](C)C[C@@H]3C)C[C@H]2C)CC[C@H]([C@@]2(C)CC[C@]3(C[C@H](O)[C@@H](C)[C@@H]([C@H](C)[C@H](OC)[C@@H](C)C(=O)O)O3)O2)O1 [Monensin sodium],scaled lipid accumulation score,library stock concentration: 7.2 mM,0.508
C=C1[C@H]2C[C@@]3([C@@H]1O)[C@@H](C[C@@H]2O)[C@]12[C@@H]4C[C@H]3[C@H]1N(CC)C[C@]4(C)CC[C@@H]2O [Napelline],scaled lipid accumulation score,,≤ 0
NCCC(O)C(=O)NC1CC(N)C(OC2OC(CN)C(O)[C@H](O)[C@@H]2N)[C@H](OC2O[C@H](CO)[C@@H](O)[C@@H]2O)[C@@H]1O (stereo partly specified) [Butirosin disulfate salt],scaled lipid accumulation score,,0.015
COc1ccc(/C=C\c2cc(OC)cc(OC)c2)cc1 [cis-trismethoxy Resveratrol],scaled lipid accumulation score,[2],0.097
N[C@]1(C(=O)O)CC[C@H](C(=O)O)C1,scaled lipid accumulation score,[1],0.035
C[C@H]1O[C@@H](O[C@@H]2C[C@H](O)[C@]3(CO)[C@H]4[C@H](O)C[C@]5(C)[C@H](C6=CC(=O)OC6)CC[C@]5(O)[C@@H]4CC[C@]3(O)C2)[C@@H](O)[C@H](O)[C@H]1O.O.O.O.O.O.O.O.O [Ouabain],scaled lipid accumulation score,[3],1.05 (active)
same,scaled lipid accumulation score,[1],1.06 (active)
C[C@@H]1O[C@@H](O[C@H]2C[C@@H](O)[C@]3(CO)[C@H]4[C@H](O)C[C@]5(C)[C@@H](C6=CC(=O)OC6)CC[C@]5(O)[C@@H]4CC[C@]3(O)C2)[C@H](O)[C@H](O)[C@H]1O.O.O.O.O.O.O.O.O [Strophantine octahydrate],scaled lipid accumulation score,,1.02 (active)
CCCCC/C=C\C/C=C\C/C=C\C/C=C\CCCC(=O)Nc1ccc2c(C)cc(=O)oc2c1 [AMC Arachidonoyl Amide],scaled lipid accumulation score,[2],0.06
C/C=C1\C[C@@H](C)[C@](O)(CO)C(=O)OCC2=CCN3CC[C@@H](OC1=O)[C@@H]23 [Retrorsine],scaled lipid accumulation score,,≤ 0
COc1c(C[C@@H](C)OC(=O)Oc2ccc(O)cc2)c2c3c(C[C@@H](C)OC(=O)c4ccccc4)c(OC)c(=O)c4c(O)cc(OC)c(c5c(OC)cc(O)c(c1=O)c52)c43 [Calphostin C],scaled lipid accumulation score,library stock concentration: 600 uM,0.094
C=C[C@]12CN(C)[C@@H]3[C@H]4CO[C@H](C[C@H]41)[C@]1(C(=O)Nc4ccccc41)[C@@H]32 [Gelsemine],scaled lipid accumulation score,,≤ 0
C=CCc1ccccc1OCC(O)CNC1(C)CCC(C(C)(C)NC(=O)CBr)CC1 (stereo unspecified) [Bromoacetyl alprenolol menthane],scaled lipid accumulation score,[1],≤ 0
CO[C@H]1CC[C@@H](O[C@H]2C[C@H]([C@]3(C)CC[C@]4(C[C@H](O)[C@@H](C)[C@@H]([C@@H](C)/C=C(\C)C(=O)[C@H](C)C[C@H](C)C(=O)O)O4)O3)O[C@]3(O[C@@H]([C@H]4O[C@@](O)(CO)[C@H](C)C[C@@H]4C)C[C@@H]3C)[C@@H]2C)O[C@@H]1C [Nanchangmycin],scaled lipid accumulation score,[3],1.27 (active)
same,scaled lipid accumulation score,[1],0.663
CO[C@@H]1C[C@@H](C[C@H]2CC[C@H](C)[C@H]([C@@H](C)C(=O)O)O2)O[C@]2(O[C@](C)([C@H]3CC[C@@](C)([C@@H]4O[C@@H]([C@H]5O[C@@](O)(CO)[C@H](C)C[C@@H]5C)C[C@@H]4C)O3)C[C@H]2C)[C@@H]1C [Nigericin],scaled lipid accumulation score,library stock concentration: 6.9 mM,0.535
NC(Cc1cc(O)c(O)cc1O)C(=O)O (racemic) [6-Hydroxy-DL-DOPA],scaled lipid accumulation score,[1],≤ -0.07
C[C@@H]1O[C@@H](O[C@H]2CC[C@]3(C=O)[C@H]4CC[C@]5(C)[C@@H](C6=CC(=O)OC6)CC[C@]5(O)[C@@H]4CC[C@]3(O)C2)[C@H](O)[C@H](O)[C@H]1O [Convallatoxin],scaled lipid accumulation score,[1],0.656
CC(=O)[C@H]1CC[C@H]2[C@@H]3CC[C@H]4C[C@H](O)CC[C@]4(C)[C@H]3CC[C@]12C [5alpha-Pregnan-3alpha-ol-20-one],scaled lipid accumulation score,[1],≤ 0
CC(=O)O[C@H]1C[C@H](O[C@H]2[C@@H](O)C[C@H](O[C@H]3[C@@H](O)C[C@H](O[C@H]4CC[C@@]5(C)[C@H](CC[C@@H]6[C@@H]5C[C@@H](O)[C@]5(C)[C@@H](C7=CC(=O)OC7)CC[C@]65O)C4)O[C@@H]3C)O[C@@H]2C)O[C@H](C)[C@H]1O[C@@H]1O[C@H](CO)[C@@H](O)[C@H](O)[C@H]1O [Lanatoside c],scaled lipid accumulation score,[4],0.894 (active)
same,scaled lipid accumulation score,[1],0.892 (active)
C[C@H]1CC[C@]2(NC1)O[C@H]1C[C@H]3[C@@H]4CC[C@H]5C[C@@H](O[C@@H]6O[C@H](CO)[C@H](O[C@@H]7O[C@H](CO)[C@@H](O)[C@H](O[C@@H]8OC[C@@H](O)[C@H](O)[C@H]8O)[C@H]7O[C@@H]7O[C@H](CO)[C@@H](O)[C@H](O)[C@H]7O)[C@H](O)[C@H]6O)CC[C@]5(C)[C@H]4CC[C@]3(C)[C@H]1[C@@H]2C [Tomatine],scaled lipid accumulation score,,0.319
C[C@]12CC[C@@H](O)C[C@H]1CC[C@@H]1[C@@H]2CC[C@]2(C)C(=O)CC[C@@H]12 [3-alpha-Hydroxy-5-beta-androstan-17-one],scaled lipid accumulation score,,≤ 0
CO[C@H]1[C@H](O)[C@@H](O[C@H]2CC[C@]3(C=O)C4CC[C@]5(C)[C@@H](C6=CC(=O)OC6)CC[C@]5(O)C4CC[C@@H]3C2)O[C@@H](C)[C@@H]1O (stereo partly specified) [Peruvoside],scaled lipid accumulation score,[1],0.873 (active)
C[C@]12CC[C@H](O)C[C@@H]1CC[C@@H]1[C@@H]2CC[C@]2(C)C(=O)CC[C@@H]12 [Epiandrosterone],scaled lipid accumulation score,,0.082
same,scaled lipid accumulation score,[3],≤ 0
same,scaled lipid accumulation score,[1],≤ 0
C[C@]12CC[C@H](O)C[C@H]1CC[C@@H]1[C@@H]2CC[C@]2(C)[C@@H](C3=CC(=O)OC3)CC[C@]12O [Digitoxigenin],scaled lipid accumulation score,,0.936 (active)
C[C@]12CC[C@H](O)C[C@H]1CC[C@@H]1[C@@H]2C[C@@H](O)[C@]2(C)[C@@H](C3=CC(=O)OC3)CC[C@]12O [Digoxigenin],scaled lipid accumulation score,,0.991 (active)
C[C@]12CC[C@@H](O)C[C@@H]1CC[C@@H]1[C@@H]2CC[C@]2(C)C(=O)CC[C@@H]12 [Androsterone],scaled lipid accumulation score,,0.083
CC(=O)O[C@H]1C[C@H](O[C@H]2[C@@H](O)C[C@H](O[C@H]3[C@@H](O)C[C@H](O[C@H]4CC[C@@]5(C)[C@H](CC[C@@H]6[C@@H]5C[C@@H](O)[C@]5(C)[C@@H](C7=CC(=O)OC7)CC[C@]65O)C4)O[C@@H]3C)O[C@@H]2C)O[C@H](C)[C@H]1O[C@@H]1O[C@H](CO)[C@@H](O)[C@H](O)[C@H]1O [Lanatoside C],scaled lipid accumulation score,,1.08 (active)
CCCCCCCC/C=C\CCCCCCCC(=O)OC[C@@H](COP(O)(O)=S)OC,scaled lipid accumulation score,[2],0.084
NC(=NN=Cc1ccc(-c2cccc([N+](=O)[O-])c2)o1)N[N+](=O)[O-] [ERK Inhibitor III],scaled lipid accumulation score,[3],≤ 0
Cn1c2c(c3ccccc31)CCNCC2,scaled lipid accumulation score,[1],0.326
COc1cccc(C2(O)CCCCC2CN(C)C)c1 (stereo unspecified) [Tramadol HCl],scaled lipid accumulation score,library stock concentration: 7.6 mM,≤ 0
COc1cccc(C2(O)CCCCC2CN(C)C)c1 (stereo unspecified) [Tramadol hydrochloride],scaled lipid accumulation score,library stock concentration: 6.7 mM,≤ 0
COc1cccc(C2(O)CCCCC2CN(C)C)c1 (stereo unspecified) [Tramadol],scaled lipid accumulation score,[1],0.009
COc1ccc(CCN)cc1OC [Homoveratrylamine],scaled lipid accumulation score,[1],0.046
C=CCN1C[C@H](C(=O)N(CCCN(C)C)C(=O)NCC)C[C@@H]2c3cccc4[nH]cc(c34)C[C@H]21 [Cabergoline],scaled lipid accumulation score,library stock concentration: 4.4 mM,0.368
CCN1C[C@]2(COC)CC[C@H](O)[C@@]34C5C[C@@H]6[C@@H](OC)C[C@](O)(C(CC23)C14)C5[C@H]6OC(C)=O (stereo partly specified) [Condelphine],scaled lipid accumulation score,,≤ 0
COc1cc2c(c(OC)c1OC)-c1ccc(O)c(=O)cc1[C@@H](N)CC2 [Trimethylcolchicinic acid],scaled lipid accumulation score,,0.074
O=C(NC(COc1ccc2[nH]c(=O)[nH]c2c1)c1ccccc1)c1cccn(Cc2ccc(F)c(F)c2)c1=O (stereo unspecified),scaled lipid accumulation score,library stock concentration: 80 uM,≤ 0
same,scaled lipid accumulation score,library stock concentration: 400 uM,≤ 0
same,scaled lipid accumulation score,[4],≤ 0
same,scaled lipid accumulation score,[1],≤ 0
COc1cc([C@@H]2c3cc4c(cc3[C@H](O)[C@H]3COC(=O)[C@H]23)OCO4)cc(OC)c1OC [Podophyllotoxin],scaled lipid accumulation score,,≤ 0
same,scaled lipid accumulation score,[1],0.288
COc1cc([C@@H]2c3cc4c(cc3[C@H](O)[C@H]3COC(=O)[C@H]23)OCO4)cc(OC)c1OC [Podofilox],scaled lipid accumulation score,library stock concentration: 4.8 mM,0.201
same,scaled lipid accumulation score,[1],0.419
C/C=C(\C)C(=O)N[C@@H](c1ccccc1)[C@@H](O)C(=O)O[C@H]1C[C@@]2(O)[C@@H](OC(=O)c3ccccc3)[C@@H]3[C@]4(OC(C)=O)CO[C@@H]4C[C@H](O)[C@@]3(C)C(=O)[C@H](OC(C)=O)C(=C1C)C2(C)C [Cephalomannine],scaled lipid accumulation score,[3],≤ 0
same,scaled lipid accumulation score,[1],≤ 0
O=C(CCCN1CCC2(CC1)C(=O)NCN2c1ccccc1)c1ccc(F)cc1 [Spiperone hydrochloride],scaled lipid accumulation score,[1],0.74 and 0.784
O=C(CCCN1CCC2(CC1)C(=O)NCN2c1ccccc1)c1ccc(F)cc1 [Spiperone] [listing 1 of 2 here],scaled lipid accumulation score,,0.119
same,scaled lipid accumulation score,[5],0.399
same,scaled lipid accumulation score,[1],≤ 0
O=C(NCCN1CCC2(CC1)C(=O)NCN2c1ccccc1)c1ccc2ccccc2c1,scaled lipid accumulation score,[2],≤ 0
O=C(CCCN1CCC2(CC1)C(=O)NCN2c1ccccc1)c1ccc(F)cc1 [Spiperone] [listing 2 of 2 here],scaled lipid accumulation score,[5],0.939 (active)
O=C(CCCN1CCC2(CC1)C(=O)N(Cc1cccc(F)c1)CN2c1ccccc1)c1ccc(F)cc1.O=C(O)/C=C\C(=O)O [3'-Fluorobenzylspiperone maleate],scaled lipid accumulation score,[1],0.967 (active)
